TRHR PAM: allosterically enhances the human TRH receptor. P34981. TRHR cells, fluo-8 calcium fluorescence, EC20 TRH enhancement. enhancement, % at 2 µM. 0.66% of 360,000 active. AID 493056; in the data active means enhancement above about 30%; further: 0% is about no effect
Target sequence (P34981 whole entry, looked up): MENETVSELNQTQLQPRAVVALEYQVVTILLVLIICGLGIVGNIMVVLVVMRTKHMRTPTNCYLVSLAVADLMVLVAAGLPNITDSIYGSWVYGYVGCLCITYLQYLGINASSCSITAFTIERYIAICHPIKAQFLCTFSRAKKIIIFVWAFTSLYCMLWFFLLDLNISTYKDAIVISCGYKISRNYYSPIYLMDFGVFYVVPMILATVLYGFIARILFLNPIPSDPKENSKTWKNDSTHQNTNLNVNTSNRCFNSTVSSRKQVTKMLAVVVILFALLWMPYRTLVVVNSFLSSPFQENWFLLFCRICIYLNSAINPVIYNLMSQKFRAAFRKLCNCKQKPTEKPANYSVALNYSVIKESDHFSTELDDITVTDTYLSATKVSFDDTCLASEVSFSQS
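TRHR-expressing cells loaded with fluo-8 calcium dye were read kinetically (ex 480/em 530) during compound addition, then stimulated with an EC20 of TRH (10 nM final). Enhancement of the Gq-mediated intracellular calcium response was scored.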
D1 agonist: human D1 receptor agonism; HEK293 T-REx D1 cells, calcium flux, agonist mode; activation, % at 2 µM; 1% of 360,000 active; further: 0% is about no effect
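Tetracycline-induced HEK293 TREx D1 cells, force-coupled to calcium signalling, were dye-loaded with a no-wash calcium kit. Compound was pin-added after a 10 s baseline. Fluorescence was read kinetically at 1 cycle/s for 180 s, with calcium rises flagged as agonism.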
D1 antag: human D1 dopamine receptor antagonism. AID 504652. HEK293 TREx D1 cells, calcium flux, dopamine EC80; active compounds read low. 3.2% of 360,000 active. P21728. activity change, negative = inhibition, % at 10 µM; in the data active means activity change below about -30%; further: on the % scale 0 is the no-effect control and ±100 the full control effect
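After overnight tetracycline induction at 30 C, force-coupled D1 HEK293 cells took up a no-wash calcium dye at room temperature. Compounds were added and monitored 180 s, and the response to EC80 dopamine was then recorded.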
TRHR agonist: agonists of human TRH receptor | TRHR cells, calcium flux fluo-8, FDSS agonist mode | 0.18% of 360,000 active | activation, % at 2 µM | AID 493084; further: 0% is about no effect
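TRHR-expressing cells loaded with fluo-8 calcium dye; 23 nL library compound pin-transferred, kinetic FDSS fluorescence (Ex 480/Em 530) recorded about 180 s for agonist-induced calcium release, before a 10 nM TRH EC20 addition for potentiator mode.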
Glioma ERSR ind: ER stress response induction in glioma | U87-MG GRP78 promoter luciferase reporter, 16 h | Potency, µM, for inactives: top-dose activation, most hits filed as activators | 0.02% of 420,000 active; active means well fitted activation curve with a large enough effect; further: potency means the concentration at half of the fitted maximal effect; series mostly up to about 76 µM; % of control where 0% means no effect; nearly all actives have a fitted effect of over 35% in size
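Stably transfected U87-MG glioma cells carrying a GRP78-based luciferase sensor; 16 h compound incubation. Luminescence end-point read 10 min after Bright-Glo addition at room temperature.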
D1 potentiator: enhances dopamine response at the human D1 receptor; P21728; HEK293 TREx D1 cells, calcium flux, dopamine EC20 potentiation; potentiation, % at 10 µM; 0.036% of 360,000 active; AID 504651; in the data active means potentiation above about 30%; further: 0% is about no effect
An asterisk follows results filed as active; nt = no result given. An excerpt weighted towards active compounds, which were near 4% of everything screened. Unless noted, no stated cut-off is given here; in the data, active means activation above about 30%; inactive means the rest.

SMILES | TRHR PAM | D1 agonist | D1 antag | TRHR agonist | Glioma ERSR ind | D1 potentiator
COc1ccc(NC(=O)c2oc3c(c2C)-c2nn(Cc4ccccc4Cl)cc2CC3)cc1OC | 0 | 1 | 4 | 0 | -2% | -1
Cc1cc(-n2c(SCC(=O)NCc3cccs3)nc3n[nH]c(C)c3c2=N)ccc1Cl | 3 | 3 | -42* | 0 | -5% | -15
CCN1C(=O)[C@H]2[C@H]3[C@H](O)[C@H](O)C/C(=N/O[C@@H]4O[C@@H](COC(C)=O)[C@@H](OC(C)=O)[C@@H](OC(C)=O)[C@H]4OC(C)=O)[C@H]3CC[C@@H]2C1=O | nt | nt | nt | nt | -2% | nt
c1ccc(COc2ccc(OCCN3CCCCC3)cc2)cc1 | 3 | 43* | -31* | 5 | -2% | -4
COc1c2ccc(C(=O)NCCCCc3ccccc3)cc2nn1C | 4 | 3 | -35* | 0 | -3% | -8
CCOC(=O)C1(CCOc2ccccc2)CCN(Cc2cc(OC)ccc2OC)CC1 | 6 | 10 | -7 | 0 | -2% | 4
COc1cc(C2NC(=O)NC(c3ccccc3)=C2C(C)=O)cc(Cl)c1OCC(=O)O (stereo not given) | 33* | -2 | 38 | 0 | 3% | 2
Cc1ccc(C)c(NC(=O)CSc2cccc3cccnc23)c1 | -9 | 1 | 6 | 0 | -3% | -2
CN(C)C(=O)c1ccc(NC(=O)COc2ccc([N+](=O)[O-])cc2)cc1 | 3 | 4 | -6 | 0 | -5% | -3
Cc1c(NC(=O)c2cc3c(s2)-c2ccccc2OC3)cccc1[N+](=O)[O-] | 13 | 3 | -40* | 1 | 0% | -8
CC(C)(C)c1ccc(OCCOc2ccc(C(C)(C)C)cc2NC=O)c(NC=O)c1 | 26 | 3 | 24 | 2 | -6% | 11
O=C(NCC(c1ccco1)N1CCCC1)c1ccc(S(=O)(=O)Nc2ccc(F)cc2)cc1 (stereo not given) | 5 | 51* | -21 | 7 | -4% | nt
O=C1c2cccnc2Nc2ccccc2N1CCCF | -2 | 0 | -33* | 0 | -3% | -3
CSc1ncccc1C(=O)Nc1ccc(S(=O)(=O)NC2=NCCCCC2)cc1 | -10 | 3 | -54* | 0 | -1% | -4
O=C(COc1ccc(/C=N/NC(=O)c2ccncc2)cc1)Nc1cccc([N+](=O)[O-])c1 | 0 | 0 | -32* | 0 | 1% | -9
COc1ccc(NC(=O)CC2Oc3ccccc3NC2=O)cc1 (stereo not given) | 2 | 1 | -40* | 0 | -1% | -16
CC(=O)Nc1ccc(S(=O)(=O)N2CCN=C2SCc2ccc(C)cc2)cc1 | 16 | 23 | -41* | 1 | 4% | -3
Cc1cc2c(s1)c1cnn(Cc3c(F)ccc(Cl)c3F)c(=O)c1n2C | 4 | 8 | 6 | 0 | nt | -1
N#Cc1ccc(NC(=O)Nc2cccc(C#N)c2)cc1 | 4 | 32* | -63* | 3 | 4% | -13
CC1(C)C(=O)Nc2ccccc2N1C(=O)COC(=O)Cc1ccc(Cl)c(Cl)c1 | nt | nt | nt | nt | -3% | nt
COc1ccc(OC)c(-c2c3cc(O)c(=O)cc-3oc3cc(O)c(O)cc23)c1 | 25 | 44* | 0 | 16 | 0% | -2
Cc1ccc(C(=O)OC2OC(=O)C(Cl)=C2N2CCOCC2)cc1 (stereo not given) | 30* | 9 | -17 | 1 | -1% | -5
c1ccc(CNc2ncnc3nc(N4CCOCC4)[nH]c23)cc1 | nt | nt | nt | nt | -1% | nt
Cc1cc(F)ccc1NC(=O)CCSc1nc(-c2ccco2)cc(C(F)(F)F)n1 | -2 | 0 | 4 | 1 | -1% | 5
CCOC(=O)c1[nH]c(C)c(CCC(=O)N2CCN(c3cc(Cl)ccc3C)CC2)c1C | 4 | -2 | 2 | -1 | -3% | -1
Cc1ccc(C)c(S(=O)(=O)N2CCN(C(=O)CSc3ccccc3)CC2)c1 | 3 | -1 | -41* | 1 | -5% | -4
CC(C)c1ccc(OCC(=O)Nc2c3c(nn2C(C)(C)C)CS(=O)(=O)C3)cc1 | 4 | 0 | 1 | -1 | -6% | 0
C=CCOc1ccc(/C=N/NC(=O)C(=O)Nc2ccccn2)cc1OC | -5 | 4 | 3 | 0 | -1% | -8
